Read-out in test [1]: Phosphatase and tensin (PTEN), PTEN (gene 5728)
In words: LTEA_HepaRG_PTEN: Life Technologies and Expression Analysis (LTEA) Assay for Phosphatase and tensin (PTEN) using HepaRG (AID 2283523). The following applies: mRNA level, 48 h; actives raise or lower the signal. In outline: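 Read-out: TaqMan qRT-PCR of PTEN transcript, normalized to three housekeeping genes, fitted in both directions against 0.5% DMSO. Differentiated human HepaRG cultures received chemicals for 48 h, eight-point half-log series topping at 100 uM.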

Read-out in test [2]: solute carrier (SLC22A1), SLC22A1 (gene 6580)
Put plainly: LTEA_HepaRG_SLC22A1: Life Technologies and Expression Analysis (LTEA) Assay for solute carrier (SLC22A1) using HepaRG (AID 2283524). The following applies: mRNA level, 48 h; actives raise or lower the signal. In short, it runs like this: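 Transcript level of SLC22A1 quantified by qRT-PCR (normalized to three housekeeping genes) after 48 h chemical exposure of HepaRG cells, eight concentrations up to 100 µM, half-log steps, 0.5% DMSO vehicle. Gain or loss relative to DMSO fitted bidirectionally.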

Read-out in test [3]: Pyruvate Dehydrogenase Kinase 4 (PDK4), PDK4 (gene 5166)
Put plainly: LTEA_HepaRG_PDK4: Life Technologies and Expression Analysis (LTEA) Assay for Pyruvate Dehydrogenase Kinase 4 (PDK4) using HepaRG (AID 2283525). The following applies: mRNA level, 48 h; actives raise or lower the signal. In outline: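 Readout is qRT-PCR of PDK4 transcript, normalized to three housekeeping genes, with bidirectional fitting against 0.5% DMSO vehicle. Differentiated HepaRG cells were treated 48 h in serum-free induction medium, duplicate wells, eight-point half-log series topping at 100 uM.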

Read-out in test [4]: NAD(P)H dehydrogenase [quinone] 1 (NQO1), NQO1 (gene 1728)
In words: LTEA_HepaRG_NQO1: Life Technologies and Expression Analysis (LTEA) Assay for NAD(P)H dehydrogenase [quinone] 1 (NQO1) using HepaRG (AID 2283526). The following applies: mRNA level, 48 h; actives raise or lower the signal. In short, it runs like this: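 qRT-PCR read-out (Fluidigm TaqMan), normalized to three housekeeping genes, after 48 h chemical exposure of HepaRG cells. Concentrations: eight points, top 100 uM, half-log steps, 0.5% DMSO vehicle. Gain or loss of signal fitted relative to DMSO.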

Read-out in test [5]: Nuclear factor erythroid 2-related factor 2 (Homo sapiens) (UniProt Q16236)
Put plainly: LTEA_HepaRG_NFE2L2: Life Technologies and Expression Analysis (LTEA) Assay for Nuclear factor erythroid 2-related factor 2 (NFE2L2) Transcription Factor using HepaRG (AID 2283527). The following applies: mRNA level, 48 h; actives raise or lower the signal. In short, it runs like this: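 NFE2L2 transcript level was read by qRT-PCR (housekeeping ACTB/GAPDH/POLR2A normalisation) after 48 h chemical treatment of HepaRG in serum-free induction medium. Duplicate 8-point half-log curves, top 100 uM, 0.5% DMSO vehicle; up- or down-regulation fitted against vehicle.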

Read-out in test [6]: succinate dehydrogenase complex iron sulfur subunit B (SDHB), SDHB (gene 6390)
Put plainly: LTEA_HepaRG_SDHB: Life Technologies and Expression Analysis (LTEA) Assay for succinate dehydrogenase complex iron sulfur subunit B (SDHB) using HepaRG (AID 2283528). The following applies: mRNA level, 48 h; actives raise or lower the signal. In short, it runs like this: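 Readout is SDHB transcript level by qRT-PCR, normalised to three housekeeping genes and fitted bidirectionally against 0.5% DMSO vehicle. Human HepaRG cells were treated for 48 h at up to 100 uM.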

Read-out in test [7]: Signal transducer and activator of transcription 3 (Homo sapiens) (UniProt P40763)
Put plainly: LTEA_HepaRG_STAT3: Life Technologies and Expression Analysis (LTEA) Assay for Signal transducer and activator of transcription (STAT3) using HepaRG (AID 2283529). The following applies: mRNA level, 48 h; actives raise or lower the signal. In short, it runs like this: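 STAT3 transcript quantified by qRT-PCR against three housekeeping genes (ACTB, GAPDH, POLR2A), fitted both directions relative to DMSO. HepaRG cultures exposed 48 h to eight half-log concentrations, top 100 uM, 0.5% DMSO, serum-free induction medium.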

Read-out in test [8]: solute carrier (SLCO1B1), SLCO1B1 (gene 10599)
In words: LTEA_HepaRG_SLCO1B1: Life Technologies and Expression Analysis (LTEA) Assay for solute carrier (SLCO1B1) using HepaRG (AID 2283530). The following applies: mRNA level, 48 h; actives raise or lower the signal. In short, it runs like this:
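Human HepaRG cultures treated for 48 h with an eight-concentration half-log series topping at 100 uM; SLCO1B1 measured by qRT-PCR and fitted bidirectionally relative to DMSO.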

Read-out in test [9]: sulfotransferase 2A1 (SULT2A1), SULT2A1 (gene 6822)
Put plainly: LTEA_HepaRG_SULT2A1: Life Technologies and Expression Analysis (LTEA) Assay for sulfotransferase 2A1 (SULT2A1) using HepaRG (AID 2283531). The following applies: mRNA level, 48 h; actives raise or lower the signal. In short, it runs like this: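 Gene-expression endpoint in a human liver cell line: SULT2A1 mRNA change after 48 h chemical treatment, curves fitted in both directions relative to 0.5% DMSO vehicle. Concentrations spanned eight half-log steps from 100 uM.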

Read-out in test [10]: Transforming Growth Factor (TGFA), TGFA (gene 7039)
Put plainly: LTEA_HepaRG_TGFA: Life Technologies and Expression Analysis (LTEA) Assay for Transforming Growth Factor (TGFA) using HepaRG (AID 2283532). The following applies: mRNA level, 48 h; actives raise or lower the signal. In outline:
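TGFA transcript quantified by qRT-PCR (Fluidigm arrays) against three housekeeping genes, after 48 hours chemical treatment of HepaRG cells. Top concentration 100 uM with half-log dilutions, 8 points, duplicates, 0.5% DMSO.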

Read-out in test [11]: Transforming Growth Factor (TGFB1), TGFB1 (gene 7040)
Put plainly: LTEA_HepaRG_TGFB1: Life Technologies and Expression Analysis (LTEA) Assay for Transforming Growth Factor (TGFB1) Transporter using HepaRG (AID 2283533). The following applies: mRNA level, 48 h; actives raise or lower the signal. In outline:
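Eight-point concentration-response (max 100 uM, half-log) in HepaRG under serum-free induction conditions, 48 h. TGFB1 mRNA by qRT-PCR, housekeeping-normalized.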

Read-out in another test: TIMP1, TIMP1 (gene 7076)
Put plainly: LTEA_HepaRG_TIMP1: Life Technologies and Expression Analysis (LTEA) Assay for TIMP1 using HepaRG (AID 2283534). The following applies: mRNA level, 48 h; actives raise or lower the signal. In outline: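 TIMP1 induction or repression in HepaRG cells after 48 h chemical exposure (eight concentrations, highest 100 uM), assessed by normalized qRT-PCR with bidirectional fitting to DMSO controls.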

Read-out in test [12]: Tumor necrosis factor receptor 1 (TNFRSF1A), TNFRSF1A (gene 7132)
Put plainly: LTEA_HepaRG_TNFRSF1A: Life Technologies and Expression Analysis (LTEA) Assay for Tumor necrosis factor receptor 1 (TNFRSF1A) using HepaRG (AID 2283535). The following applies: mRNA level, 48 h; actives raise or lower the signal. In short, it runs like this:
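Assay uses 48 h chemical treatment of differentiated HepaRG monolayers, tested in duplicate at eight concentrations from 100 uM downward in 0.5% DMSO. mRNA is normalized to ACTB, GAPDH and POLR2A, with induction or suppression fitted relative to vehicle.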

Read-out in test [13]: Cellular tumor antigen p53 (Homo sapiens) (UniProt P04637)
Put plainly: LTEA_HepaRG_TP53: Life Technologies and Expression Analysis (LTEA) Assay for Tumor Protein P53 (TP53) using HepaRG (AID 2283537). The following applies: mRNA level, 48 h; actives raise or lower the signal. In short, it runs like this: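 Read-out is TP53 transcript level by microfluidic qRT-PCR, normalised to three housekeeping genes and fitted bidirectionally against DMSO. Human HepaRG cells received compounds for 48 h, highest concentration 100 uM.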

Read-out in test [14]: UDP glucuronosyltransferase (UGT1A1), UGT1A1 (gene 54658)
Put plainly: LTEA_HepaRG_UGT1A1: Life Technologies and Expression Analysis (LTEA) Assay for UDP glucuronosyltransferase (UGT1A1) using HepaRG (AID 2283538). The following applies: mRNA level, 48 h; actives raise or lower the signal. In short, it runs like this:
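HepaRG, 48 h chemical exposure (top 100 uM, half-log 8-pt, 0.5% DMSO vehicle), duplicate wells; qRT-PCR (TaqMan, Fluidigm array) for UGT1A1 mRNA, housekeeping-normalized; bidirectional curve fit vs DMSO baseline.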

Read-out in test [15]: UDP glucuronosyltransferase (UGT1A6), UGT1A6 (gene 54578)
In words: LTEA_HepaRG_UGT1A6: Life Technologies and Expression Analysis (LTEA) Assay for UDP glucuronosyltransferase (UGT1A6) using HepaRG (AID 2283539). The following applies: mRNA level, 48 h; actives raise or lower the signal. In outline: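 Measures mRNA change in HepaRG hepatic cells exposed 48 h to chemicals (eight-point, maximum 100 uM, 0.5% DMSO vehicle) in serum-free induction medium. Expression normalized to endogenous controls; DMSO served as negative control and baseline.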

Read-out in test [16]: X-box binding protein 1 (XBP1), XBP1 (gene 7494)
Put plainly: LTEA_HepaRG_XBP1: Life Technologies and Expression Analysis (LTEA) Assay for X-box binding protein 1 (XBP1) using HepaRG (AID 2283540). The following applies: mRNA level, 48 h; actives raise or lower the signal. In short, it runs like this:
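Eight concentrations (half-log, highest 100 uM, 0.5% DMSO) tested in duplicate on HepaRG cells over 48 h in serum-free induction medium; qRT-PCR of XBP1 normalised to ACTB, GAPDH, POLR2A.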

The nature of test [17]: LTEA_HepaRG_LDH_cytotoxicity: Cytotoxicity Assessment in the Life Technologies and Expression Analysis (LTEA) Assay (AID 2283563; active = hit-call score of the fitted dose curve at least 0.9, where 1 is the maximum). In short, it runs like this: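 Spent-medium LDH after 48 h chemical exposure of HepaRG cells in serum-free induction medium; eight concentrations, half-log dilutions from 100 uM, duplicate wells, fitted upward relative to 0.5% DMSO.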
Test [18] is described as follows: ATG_XTT_Cytotoxicity: Cytotoxicity Assessment in the Attagene TRANS-FACTORIAL HepG2 Assay (AID 2283584; active = hit-call score of the fitted dose curve at least 0.9, where 1 is the maximum). In short, it runs like this:
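24 h chemical exposure of reporter-transfected HepG2; XTT signal loss vs DMSO indicates cytotoxicity.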

Molecules are shown by their SMILES. Records with an inconclusive call do not appear. Calls of active or inactive are those of the source. The calls were made as follows, unless noted: active = hit-call score of the fitted dose curve at least 0.9, where 1 is the maximum; inactive = score below 0.9.

Chain of Signal transducer and activator of transcription 3 (Homo sapiens) (P40763 whole entry, looked up): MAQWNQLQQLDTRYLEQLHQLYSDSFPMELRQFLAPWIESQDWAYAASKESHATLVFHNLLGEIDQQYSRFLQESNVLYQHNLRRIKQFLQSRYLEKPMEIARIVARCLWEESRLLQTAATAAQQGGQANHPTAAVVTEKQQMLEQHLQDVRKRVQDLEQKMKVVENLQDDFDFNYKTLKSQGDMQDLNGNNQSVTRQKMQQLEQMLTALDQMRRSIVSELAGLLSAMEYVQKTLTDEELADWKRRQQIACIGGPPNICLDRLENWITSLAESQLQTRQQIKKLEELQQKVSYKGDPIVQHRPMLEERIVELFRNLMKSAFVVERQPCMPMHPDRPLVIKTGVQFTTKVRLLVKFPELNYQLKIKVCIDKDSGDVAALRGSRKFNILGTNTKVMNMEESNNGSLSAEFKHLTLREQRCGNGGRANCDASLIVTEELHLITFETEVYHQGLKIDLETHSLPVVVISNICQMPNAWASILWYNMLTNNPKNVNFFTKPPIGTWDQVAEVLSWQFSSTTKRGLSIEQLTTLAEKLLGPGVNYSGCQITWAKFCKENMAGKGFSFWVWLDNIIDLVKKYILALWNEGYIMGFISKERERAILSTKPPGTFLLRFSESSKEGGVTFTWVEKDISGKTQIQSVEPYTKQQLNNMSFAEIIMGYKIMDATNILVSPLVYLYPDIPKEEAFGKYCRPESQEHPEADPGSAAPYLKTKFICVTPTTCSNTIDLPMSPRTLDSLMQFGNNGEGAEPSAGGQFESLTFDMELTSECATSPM
Chain of Cellular tumor antigen p53 (Homo sapiens) (P04637 whole entry, looked up): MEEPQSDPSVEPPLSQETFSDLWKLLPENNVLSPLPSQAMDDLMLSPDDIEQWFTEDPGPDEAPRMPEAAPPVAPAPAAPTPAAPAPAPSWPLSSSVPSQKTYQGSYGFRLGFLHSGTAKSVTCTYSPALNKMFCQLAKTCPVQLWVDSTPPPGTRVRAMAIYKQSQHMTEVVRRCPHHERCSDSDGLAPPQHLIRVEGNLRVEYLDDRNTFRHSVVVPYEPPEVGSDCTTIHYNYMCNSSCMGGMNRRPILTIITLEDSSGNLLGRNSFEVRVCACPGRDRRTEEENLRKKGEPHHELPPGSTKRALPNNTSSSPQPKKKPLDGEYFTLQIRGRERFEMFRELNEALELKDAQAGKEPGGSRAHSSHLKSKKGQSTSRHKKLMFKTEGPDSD
Chain of Nuclear factor erythroid 2-related factor 2 (Homo sapiens) (Q16236 whole entry, looked up): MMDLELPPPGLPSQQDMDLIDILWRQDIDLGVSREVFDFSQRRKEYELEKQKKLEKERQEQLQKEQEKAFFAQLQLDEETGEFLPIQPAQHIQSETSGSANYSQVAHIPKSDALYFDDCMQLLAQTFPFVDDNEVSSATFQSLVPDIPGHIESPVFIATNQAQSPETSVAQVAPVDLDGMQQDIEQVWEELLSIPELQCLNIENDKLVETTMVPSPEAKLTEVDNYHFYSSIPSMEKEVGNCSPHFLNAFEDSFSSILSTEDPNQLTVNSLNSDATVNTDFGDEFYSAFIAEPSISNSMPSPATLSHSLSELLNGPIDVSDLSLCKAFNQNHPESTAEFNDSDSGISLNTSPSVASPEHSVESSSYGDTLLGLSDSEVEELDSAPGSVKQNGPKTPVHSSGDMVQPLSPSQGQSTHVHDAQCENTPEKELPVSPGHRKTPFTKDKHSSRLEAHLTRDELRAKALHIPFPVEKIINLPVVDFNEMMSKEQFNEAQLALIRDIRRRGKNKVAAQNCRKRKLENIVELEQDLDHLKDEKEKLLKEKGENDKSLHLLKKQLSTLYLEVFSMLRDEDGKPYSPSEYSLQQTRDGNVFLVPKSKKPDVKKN

On to `CC(=O)OCCC(C)C`, for which the result in test [1], in test [2], in [3], in [4], in test [5] and in [6] was inactive. For the same compound, the outcome was “inactive” in [7]; “inactive” in test [8]; “inactive” in test [9]; “inactive” in test [10]; “inactive” in [11]; “inactive” with TIMP1, TIMP1 (gene 7076). Also, the result in test [12], in [13], in [14], in [15], in test [16] and in test [17] was inactive. In [18], the outcome was inactive.

`CC1=CC(=O)CC(C)(C)C1`: the outcome in [1], in test [2], in test [3], in test [4], in test [5] and in test [6] was inactive. Also, the outcome was “inactive” in test [7]; “inactive” in [8]; “inactive” in test [9]; “inactive” in [10]; “inactive” in [11]; “inactive” with TIMP1, TIMP1 (gene 7076). Besides, the result in [12], in [13], in [14], in [15], in test [16] and in test [17] was inactive.

As usually defined, the AC50 is the midpoint of the concentration-response curve, whichever way the signal moves. Take `COc1ccc(-n2nc(C(F)F)cc2-c2ccc(S(C)=O)cc2)cc1` (stereo unspecified): the compound was called inactive in test [1], in [2], in test [3], in test [4], in test [5] and in [6]. Also, the outcome is “inactive” in [7]; “inactive” in test [8]; “inactive” in test [9]; “inactive” in test [10]; “inactive” in test [11]; “inactive” with TIMP1, TIMP1 (gene 7076). Besides, the outcome in test [12], in test [13], in [15], in test [16], in test [17] and in test [18] was inactive. The AC50 in test [14] is 39.6 µM (active).

The record behind these values is PubChem BioAssay (EPA / NIEHS).
